The panel holds about 83,000 compounds, 20% with a hit somewhere; the sample as a whole holds those more often.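 Note: values are percent growth. 100 is the growth of untreated cells, values between 100 and 0 indicate rising inhibition; between -100 and 0 indicates cell death.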 Values without a mark were called inactive. Active and inactive are the calls of the source.

The subject of the experiment is UACC-62 melanoma. The experiment can be described thus: NCI-60 one-dose screen, 48 h (100 = growth as untreated, 0 = no growth, -100 = all killed). The following applies: 10 µM unless noted. Here is the method:
Growth inhibition of the UACC-62 human tumor cell line is measured as a screen for anti-cancer activity. Cells are grown in 96 well plates and exposed to the test compound for 48 hours. Compounds are tested at a single concentration, which is 10^-5 M for most compounds. The reported endpoint is percent growth (GI% or GIPRCNT), where numbers from 0 - 100% represent growth inhibition, and numbers from -100% - 0 represent cell death. For example, a value of 40 represents 60% growth inhibition. A value of 0 means no net growth occurred over the course of the experiment. A value of -40 indicates 40% of cells at the beginning of the experiment died by the end of the experiment. A value of -100 means all cells are dead at the end of the experiment.
NCI-60 Human Tumor Cell Lines Screen was performed using the standard one-dose NCI protocol, which is described in more detail at https://dtp.cancer.gov/discovery_development/nci-60/default.htm.
Compounds with GIPRCNT values below 10 were considered active. Activity score was based on GIPRCNT using the following formula: […]
Score is 0 for GIPRCNT values of 100 or above, 50 for GIPRCNT values of 0, and 100 for GIPRCNT values of -100.
For the compound `Cc1nn(-c2ccc(Cl)cc2)c(C)c1N=Nc1ccc2oc(=O)ccc2c1`, the growth is 80.5%.

Take `CCNC(=O)Oc1ccc(/C(=C(/C)c2ccccc2)c2ccc(OCCN3CCCC3)cc2)cc1`: the growth is 83.4%.

For the compound `COc1ccc(-c2cc(-c3ccc(Cl)cc3)nc3nc(N)nn23)cc1`, the growth is 92.8%. The value for `ClC(Cl)c1nc(-c2cccs2)n2nc(-c3ccccc3)cc2n1` was 23.6%; that for `C=C(C)C(=O)O[C@H]1C[C@@]2(C)OC(=CC2=O)[C@H](C)[C@H](O)[C@H]2OC(=O)C(=C)[C@@H]21` was 52.3%; that for `CN1CCN(c2nc(-c3cnc4ccccc4n3)cc3ccccc23)CC1` was -7.14% (active). As for `Cc1cc(C(=O)Nc2ccc(SC#N)cc2)c(C)o1`, the growth is 93.1%. For `O=[N+]([O-])c1ccc(-c2nnc(SCc3ccc(O)c4ncccc34)o2)cc1`, the growth is 25.3%.

Take `CS(=O)c1nccc(-c2c(-c3ccc(F)c(OCc4ccccc4)c3)nc3sccn23)n1` (stereo not given): the growth is 93.6%. In the case of `Cc1nn(-c2ccc(Br)cc2)c2nc(CCl)[nH]c(=O)c12`, the growth is 95.1%.

For the compound `COc1cnc2c(c1)C(=O)c1c-2n(CCCNCC2CC2)c(=O)c2cc(F)ccc12`, the growth was -56.2% (active). For the compound `Nc1n[nH]c2cccc(C#Cc3cccc(NC(=O)c4cccc(OC(F)(F)F)c4)c3)c12`, the growth is 30.1%.

Turning to `O=C1Nc2ccc(Cl)cc2/C1=C/c1ccc(OCc2ccc(Br)cc2F)cc1`, the growth is 93.6%. For `CC(C)=CCC[C@](C)(O)[C@H]1CC[C@]2(C)[C@@H]1CC[C@@H]1[C@@]3(C)CCC(NC(=O)c4ccccc4C(=O)O)C(C)(C)[C@@H]3CC[C@]12C` (stereo not given in full), the growth was 28.7%. Regarding `O=C(Nc1ccccc1)Nc1nc2ccc([N+](=O)[O-])cc2s1`, the growth is 1.73% (active). As to `O=C1c2c(c3c4cc(Br)ccc4[nH]c3c3ccc4ccccc4c23)C(=O)N1CCN1CCNCC1`, the growth is 78.8%.

For the compound `Cc1ccccc1NC1CC(=O)N(c2ccc(Cl)cc2Cl)C1=O` (stereo not given), the growth was 99.8%.

As to `N#C/C(=C\c1ccc(N2CCCCC2)cc1)C(=O)Nc1sc2c(c1C#N)CCC2`, the growth was 90.2%. Under `O=C(CSc1nnc(-c2cccs2)n1-c1ccccc1)Nc1ccc(F)cc1` stands 67.9%. With `CCNC(=NCCCN(C)C)N/C(N)=N/c1nc2ccccc2s1`, the growth was 97.6%. Under `CS(=O)(=O)c1nccc(-c2c(-c3ccc(F)c(OCCc4ccccc4)c3)nc3sccn23)n1` stands 83.9%; under `CCOC(=O)c1c(NCC(=O)Nc2cccc(Cl)c2)sc2c1CCCC2`, 61.9%; under `CCN1C(=O)N(CC)C2SC(N/N=C/c3cccs3)=NC21` (stereo not given), 36.7%.

On to `COc1cc(/C=N/n2cnc3oc(-c4ccccc4)cc3c2=N)cc(CN2CCCCC2)c1O`, for which the growth was -74.8% (active). On to `N/C(=N\OC(=O)CSc1nc2ccccc2s1)c1ccc2ccccc2c1`, for which the growth was 91.4%. Take `C/C(=C(/c1ccc(O)cc1)c1ccc(OCCN(C)C)cc1)c1ccc(Cl)cc1`: the growth is -27.3% (active). For `NC(=O)c1c(NC(=O)c2cccc(OC(F)(F)F)c2)sc2c1CCC(=O)C2`, the growth is 60.7%. For the compound `CN1CCN(c2nc(-c3csc(-c4ccncc4)n3)cc3ccccc23)CC1`, the growth is 26.6%.

On to `COC(=O)c1nc(-c2ccc(C)cc2)oc1S(=O)(=O)N1CCN(c2oc(-c3ccccc3)nc2C#N)CC1`, for which the growth was 92%. `O=C1[C@H]2Cc3c([nH]c4ccccc34)[C@H](c3ccc(Cl)cc3)N2C(=O)CN1C1CCN(Cc2c(Cl)cccc2Cl)CC1`: the growth was 88.8%. Under `NS(=O)(=O)c1ccc(Nc2nc(N/N=C/c3ccc(F)cc3)nc(Nc3ccccc3)n2)cc1` stands 60.5%. In the case of `Cc1cn(-c2cc(NC(=O)c3cncc(C#Cc4cnc5ccc(O[C@@H]6CCOC6)nn45)c3)cc(C(F)(F)F)c2)cn1`, the growth is -51.7% (active). For the compound `COc1ccccc1/C=C/C(=O)c1nnn(-c2ccc(C(=O)O)cc2)c1C`, the growth is 79.7%.

In the case of `C#C[C@]1(O)CC[C@H]2[C@@H]3CC=C4c5sc(Nc6cccc(C)n6)nc5CC[C@]4(C)[C@H]3CC[C@@]21C`, the growth was -20.9% (active). Under `O=C(/C=C1\C=CN(CCCCF)c2ccccc21)n1ccc2ccccc21` stands 89.2%.

As to `C=C(C)[C@@H]1CC[C@]2(C(=O)ON)CC[C@]3(C)[C@H](CC[C@@H]4[C@@]5(C)C/C(=C/c6ccc(Br)cc6)C(=O)C(C)(C)[C@@H]5CC[C@]43C)[C@@H]12`, the growth was 59.5%. Consider `Clc1ccccc1/C=C/c1nn2c(-c3ccncc3)nnc2s1`, for which the growth is 94.3%. Take `O=C(c1cccc(F)c1)n1ccc2cc(NC(=S)Nc3cccnc3)ccc21`: the growth was 86.8%. For the compound `O=C(NNc1nc2cc(F)c(F)cc2n2cccc12)c1ncccn1`, the growth was 18.3%. `NS(=O)(=O)c1ccc(-n2cc(CC=O)nn2)cc1`: the growth was 95.7%.

Values taken from PubChem BioAssay (NCI).
